uPA surface inh: qHTS for Inhibitors of Cell Surface uPA Generation. cell surface uPA generation assay, qHTS. Potency, µM (highest dose often 38.3 µM), without a hit: at the highest dose activity change, negative = inhibition, actives largely listed as inhibitors. 330,000 compounds, 0.31% hits. AID 540303, 2011; active = well fitted inhibition curve with a large enough effect; inconclusive = small, poorly fitted or top-dose-only effect; inactive = no such curve, though single readings can be large or run the other way; tested in mouse RAW 264.7 cells; also: potency is read from the fitted curve at half-maximal effect; % is scaled to controls: 0 for no effect and ±100 for the full control effect; nearly all actives have a fitted effect of over 55% in size
MCF10A rerep: A quantitative high throughput screen for small molecules that induce DNA re-replication in MCF 10a normal breast cells. MCF 10A DNA re-replication, Hoechst nuclear intensity, 48 h. Potency, µM (doses to about 46.1 µM), without a hit: at the highest dose activity, positive = re-replication, usual class: activators. 350,000 compounds, 2.9% hits. AID 624296, 2012; also: potency is read from the fitted curve at half-maximal effect; % of control where 0% means no effect; nearly all actives have a fitted effect of over 50% in size
Giardia kill: Small Molecules that selectively kill Giardia lamblia: qHTS; activity change, % at 7.66 µM, hits read low; Giardia lamblia trophozoite viability; 340,000 compounds, 0.15% hits; in the data active = activity change below about -80%; inconclusive = between about -30% and that limit;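 also: parasites exposed to compound for two days anaerobically before the ATP read; % is scaled to controls: 0 for no effect and ±100 for the full control effect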
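Media and compound were dispensed first, then trophozoites at 100 cells/well; plates sat 48 hrs at 37 deg C without oxygen before ATP luminescence reagent was added and read after 15-30 min at room temperature.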
SW480 rereplic: A quantitative high throughput screen for small molecules that induce DNA re-replication in SW480 colon adenocarcinoma cells; SW480 DNA re-replication, Hoechst DNA content imaging, 48 h; Potency, µM (top dose mostly 46.1 µM), for the others: at the top dose re-replication activation, actives largely listed as activators; 340,000 compounds, 1.8% hits; AID 624297, 2012; also: potency is read from the fitted curve at half-maximal effect; % of control where 0% means no effect; nearly all actives have a fitted effect of over 55% in size
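Image-based read-out: total Hoechst fluorescence of nuclei (405 nm excitation, 500-530 nm emission), with hits raising the fraction of high-intensity nuclei. SW480 colon cells incubated 48 hr with compounds at 37 C.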
* = called active by the depositor; u = inconclusive; x = no result given; [ ] = dose if it differs, or a comment. In the library only some 4.3% were active in any assay of this set; here they are far more common. Unless noted, calls follow the shape of the dose curve; as a rule, active = well fitted activation curve with a large enough effect; inconclusive = small, poorly fitted or top-dose-only effect; inactive = no such curve, though single readings can be large or run the other way.

SMILES	uPA surface inh	MCF10A rerep	Giardia kill	SW480 rereplic
Cn1ccc2cc(-c3ccc4ncnc(NCc5cccs5)c4c3)ccc21	7.9µM*	12µM*	6	u
CCCCC(=O)N1CCN(c2nc3ccc(F)cc3s2)CC1	-30%	-2%	4	25%
COc1cc2sc3cc(NCCCN4CCOCC4)ccc3c(=O)c2cc1OC	u	35%	u	u
COc1ccc(NC(C)C(=O)N/N=C/c2c(O)ccc3ccccc23)cc1 (centres undefined)	-1%	u	12	3.7µM*
COc1cc(-c2csc(NC3CCCCC3)n2)cc(OC)c1OC	1%	-13%	-5	-62%
Oc1ccccc1C=NCc1ccccc1	x	12%	x	-3%
CC1CCN(C(=O)COC(=O)c2ccc([N+](=O)[O-])o2)CC1	-6%	-19%	-29	21µM*
N#Cc1ccc(C(=O)Nc2cccc(NC(=O)c3ccco3)c2)c(F)c1	-5%	1%	28	-4%
O=C(OCn1ncc(Cl)c(Cl)c1=O)c1ccccc1Cl	-7%	5.8µM*	-3	7.3µM*
Cc1ccc(S(=O)(=O)N2CCN(c3nc(-c4cccs4)cc4ccccc34)CC2)cc1	x	x	-18	x
Cc1ccc(N2C(=O)[C@@H]3[C@H](C2=O)C2CCCN2[C@@H]3C(=O)c2ccccc2)cc1 (some centres undefined)	-10%	u	-4	u
CCCCNc1c(-c2ccc(SC(C)CC)cc2)nc2cnccn12 (centres undefined)	u	4.6µM*	23	18µM*
Cc1cc(Cl)ccc1Oc1ccccc1C(=O)CC#N	16%	23µM*	5	5%
O=C(NCCN1CCOCC1)c1ccc2ccccc2n1	x	1%	-8	-10%
S=C(Nc1ccc(Cl)cc1)NC1CC2CCCC(C1)N2C1CCCC1 (centres undefined)	-5%	u	26	23µM*
COC(=O)/C(=C(/F)Sc1cc(C)c(O)c(C)c1)C(F)(F)F	x	26µM*	-1	u
COc1ccc(C2NC(=S)NC(C)=C2C(=O)Nc2ccccn2)cc1OC (centres undefined)	6%	u	-2	5%
CCc1cc2cc3c(cc2nc1SCC(=O)Nc1nnc(C)s1)OCCO3	6%	3.3µM*	7	16µM*
O=C(CC12CC3CC(CC(C3)C1)C2)Nc1c(F)cccc1F	14%	1%	0	-9%
O=C(/C=C/c1ccccc1Cl)c1ccc[nH]1	-8%	u	-13	4.6µM*
COC(=O)C1=C(C)Nc2[nH]c(=S)[nH]c(=O)c2C1c1ccc(OC)cc1 (centres undefined)	-11%	5%	-12	-14%
O=C1CN(c2ccc(Cl)cc2)C2(CCCCC2)S1	-6%	u	8	-2%
COc1ccccc1NC(=S)N(Cc1ccco1)Cc1cc2cc(C)c(C)cc2[nH]c1=O	4µM*	2.1µM*	-4	5.8µM*
Cc1cc(C(=O)Nc2c(C)nn(Cc3ccc(F)cc3)c2C)on1	0%	7%	17	-11%
CCCCn1c(N)c(N(CC(C)C)C(=O)C2CCN(S(=O)(=O)c3ccc(C)cc3)CC2)c(=O)[nH]c1=O	-3%	6%	-13	-2%
SMILES	uPA surface inh	MCF10A rerep	Giardia kill	SW480 rereplic
COc1cc(C(=O)Nc2cccc(-c3nc4cc(C)ccc4o3)c2C)cc(OC)c1OC	-3%	7.3µM*	1	1%
C=CCOc1ccc(Br)cc1/C=C1/SC(=Nc2ccc(C(=O)O)cc2)NC1=O	-17%	8.2µM*	-9	-12%
CN(C)S(=O)(=O)N1CCN(CC(O)COc2ccc3cc(Br)ccc3c2)CC1 (centres undefined)	-4%	0%	3	10%
CCc1ccc2nc(N(CCCN(C)C)C(=O)c3ccc(C(=O)c4ccccc4)cc3)sc2c1	1%	u	-14	17%
CC(=O)c1cccc(NC(=S)N2CCN(S(=O)(=O)c3ccc(F)cc3)CC2)c1	1%	1%	7	-1%
Fc1ccc2c(c1)C1C=CCC1C(c1cc3c(cc1Br)OCO3)N2 (centres undefined)	x	23µM*	-7	u
CCN(CC)c1ccc(N=Cc2ccccc2[N+](=O)[O-])cc1	-5%	u	-8	2.6µM*
Cc1cccc(-c2cc3nc(C)cc(NCCCN(C)C)n3n2)c1	-4%	u	-3	17%
COc1ccc(SN=C2C(C)=CC(=O)C=C2C)cc1	-18%	26µM*	-18	u
CCOC(=O)/C(N=Nc1c(C)n(C)n(-c2ccccc2)c1=O)=C(\C)O	9%	-27%	-8	0%
CCOC(=O)[C@H]1[C@H]2COc3cc(OC)ccc3[C@@H]2N2C(=O)c3cc(F)ccc3NC(=O)[C@@]12C	12%	20%	10	-2%
O=C(NCc1ccc(F)cc1)C1CCCN(c2nc3ccsc3c(=O)s2)C1 (centres undefined)	-4%	12µM*	14	u
CCOc1cc(CNc2ccc3c(c2)OCCO3)cc(Br)c1OCC	-18%	2.6µM*	4	5.8µM*
O=Cc1cc2ccccc2nc1SCc1ccc(Cl)cc1	-2%	u	12	u
CCOc1ccccc1NC(=O)CSc1cn[nH]n1	-5%	16µM*	6	-59%
CCc1ccc(/C=C/C(=O)c2c(C)cc(C)[nH]c2=O)cc1	-16%	18µM*	-24	u
Cc1cccn2c(=O)c3cc(C(=O)NCC4CCCO4)c(=N)n(CCc4ccccc4)c3nc12 (centres undefined)	3%	26%	-9	u
Cn1c2ccccc2c(=O)c2cc(C#Cc3ccccn3)ccc21	-15%	-21%	-9	-4%
COc1ccc(-c2ccnc(-c3ccc(OCCCF)cc3)n2)cc1	-11%	15µM*	-8	u
COc1cc2c(cc1OC)C(c1ccccc1)N(C(=O)CCl)CC2 (centres undefined)	-6%	16µM*	-3	16µM*
CCNc1ccc(N=Nc2c(C)n(C)n(-c3ccccc3)c2=O)cc1	-8%	11%	-98*	u
CN1c2ccccc2-c2nc3ccccc3n2C1c1cccs1 (centres undefined)	4%	10µM*	4	u
CC(C)(C)C(=O)Cn1ncc(Cl)c(Cl)c1=O	u	2.1µM*	18	u
COc1cc2cc(C#N)c(SCC(=O)OC(C)C)nc2cc1OC	x	x	-10	x
O=C1CC(c2ccc(F)cc2)CC2=C1C(c1ccc([N+](=O)[O-])o1)Nc1ccccc1N2 (centres undefined)	-10%	23%	-90*	u
N#CC1=C(N)C(C#N)(C#N)[C@H](c2c(F)cccc2F)[C@H]2CC3(CC=C12)OCCO3	x	4.1µM*	-4	3.3µM*
